# High-throughput results from PubChem BioAssay.
# This excerpt belongs to a sample that is enriched for hits.
# HT1080 IDH1KD tx = qHTS for induction of synthetic lethality in tumor cells producing 2HG: qHTS for the HT-1080-IDH1KD cell line; AID 686971, 2013; Potency, µM (top dose mostly 46.1 µM), inactives show at the highest dose activity, negative = toxicity, most hits filed as cytotoxic; HT-1080 IDH1 knockdown viability, ATP luminescence, 48 h; 360,000 compounds, 2% hits;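 further: potency means the concentration at half of the fitted maximal effect; 0% = DMSO wells and -100% = cell-free medium wells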
#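 Viability of IDH1-knockdown HT-1080 fibrosarcoma cells was assessed by CellTiter-Glo after 48 h at 37 °C with titrated compound; concentration-effect curves were classified by fit quality and response size.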
# IL-1B inflam inh = qHTS for Inhibitors of Inflammasome Signaling: IL-1-beta AlphaLISA Primary Screen. THP-1 LPS/ATP IL-1B secretion, AlphaLISA, 16 h; active compounds read low. activity change, % at 57.5 µM. 360,000 compounds, 4.7% hits; in the data active means activity change below about -50%; inconclusive means mostly about -30% to -49%
#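 Secreted IL-1B measured by AlphaLISA bead assay after 16 h compound exposure of THP-1 cells; compounds (final up to 57.5 uM) added 1 h before LPS (250 ng/mL) and ATP (1.25 mM) stimulation; lower signal means less secretion.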
# TDP1 cell CPT = qHTS for Inhibitors of human tyrosyl-DNA phosphodiesterase 1 (TDP1): qHTS in cells in presence of CPT. chicken DT40 Tdp1-/-;hTDP1 cells + 20 nM CPT, ATP luminescence, 48 h. Potency, µM (highest dose often 46.2 µM), for the others: at the top dose activity change, negative = growth inhibition, hits mostly inhibitors. 420,000 compounds, 12% hits. AID 686979, 2013; further: potency means the concentration at half of the fitted maximal effect; nearly all actives have a fitted effect of over 55% in size
#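 Chicken DT40 Tdp1-/- cells stably complemented with human TDP1 were seeded at 400 cells/well in medium containing 20 nM camptothecin, exposed to pin-transferred compounds, and grown at 37 °C for at least 48 hr. Viability was read as ATP luminescence.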
# 12-LOX inh = Primary qHTS assay for inhibitors of human arachidonate 12S-lipoxygenase (ALOX12): Round 2. Polyunsaturated fatty acid lipoxygenase ALOX12 (Homo sapiens), P18054. purified 12hLO, xylenol orange hydroperoxide absorbance. AID 1671190, 2021. Potency, µM (doses to about 108 µM), without a hit: at the top dose activity change, negative = inhibition, actives largely listed as inhibitors. 580,000 compounds, 1.1% hits; further: potency means the concentration at half of the fitted maximal effect
# Target sequence (P18054 whole entry, looked up): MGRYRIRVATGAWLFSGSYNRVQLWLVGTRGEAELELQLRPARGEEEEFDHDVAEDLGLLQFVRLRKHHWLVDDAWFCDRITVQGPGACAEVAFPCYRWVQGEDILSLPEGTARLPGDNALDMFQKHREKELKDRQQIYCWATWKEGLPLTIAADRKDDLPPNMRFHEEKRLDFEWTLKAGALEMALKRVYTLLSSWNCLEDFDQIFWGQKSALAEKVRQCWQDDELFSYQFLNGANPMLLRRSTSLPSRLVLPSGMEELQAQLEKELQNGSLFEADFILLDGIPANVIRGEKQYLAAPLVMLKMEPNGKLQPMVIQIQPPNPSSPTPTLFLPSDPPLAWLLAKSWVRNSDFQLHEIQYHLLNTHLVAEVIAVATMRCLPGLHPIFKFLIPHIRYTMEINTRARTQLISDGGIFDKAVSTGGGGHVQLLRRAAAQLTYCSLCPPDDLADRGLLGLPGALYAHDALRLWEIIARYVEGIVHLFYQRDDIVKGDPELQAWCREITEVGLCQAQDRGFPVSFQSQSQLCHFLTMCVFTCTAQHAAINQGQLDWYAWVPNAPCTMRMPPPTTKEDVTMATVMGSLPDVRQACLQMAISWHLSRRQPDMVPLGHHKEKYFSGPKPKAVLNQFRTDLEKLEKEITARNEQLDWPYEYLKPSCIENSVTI
#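 Purified human 12hLO at 150 nM in 25 mM Hepes, 0.01% Triton X-100, pH 7.0, preincubated 15 min at room temperature with compound. Reaction started with 40 uM arachidonic acid, 30 min at room temperature. Hydroperoxide measured by Fe-xylenol orange, 573/405 nm absorbance ratio.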
# TDP1 cell noCPT = qHTS for Inhibitors of human tyrosyl-DNA phosphodiesterase 1 (TDP1): qHTS in cells in absence of CPT. DT40 Tdp1-/- hTDP1 cells, no CPT, ATP luminescence, 48 h. Potency, µM (series often up to 46.2 µM), inactives show at the highest dose activity change, negative = growth inhibition, usual class: inhibitors. 420,000 compounds, 15% hits. AID 686978, 2013; further: potency means the concentration at half of the fitted maximal effect; nearly all actives have a fitted effect of over 55% in size
#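 Readout: luminescence from CellTiter-Glo after 30 min in the dark at RT. Cells: DT40 Tdp1-/- with stable hTDP1, 400/well. Exposure: compounds alone, ≥48 hr, 37 °C.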
# HT1080NT lethal = qHTS for induction of synthetic lethality in tumor cells producing 2HG: qHTS for the HT-1080-NT fibrosarcoma cell line; HT-1080-NT fibrosarcoma viability, CellTiter-Glo ATP luminescence, 48 h; Potency, µM (highest dose often 46.1 µM), for inactives: at the top dose activity, negative = less viability, usual class: cytotoxic; 360,000 compounds, 1.6% hits; AID 686970, 2013;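 further: NT is the 2HG producing partner of a matched IDH1 knockdown line; potency means the concentration at half of the fitted maximal effect; 0% = DMSO-treated cells and -100% = media-only wells without cells; nearly all actives have a fitted effect of over 55% in size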
#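 750 cells/well, RPMI + 5% FBS; 2 h settle, compound pin-transfer, 48 h at 37 degrees C. CellTiter-Glo 10 min RT, luminescence. Normalized to DMSO and media-only wells.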
# The depositor's hits bear a star; ? = inconclusive; / = no result given; [ ] = remark or other dose. Unless noted, the call rests on the fitted dose curve; in most records, active means well fitted curve in the direction sought with a large enough effect; inconclusive means small, poorly fitted or top-dose-only effect, or another doubt; inactive means no such curve, though single readings can be large; an effect the other way counts as inactive or inconclusive. Unless noted, on the % scale 0 is the no-effect control and ±100 the full control effect.
SMILES,HT1080 IDH1KD tx,IL-1B inflam inh,TDP1 cell CPT,12-LOX inh,TDP1 cell noCPT,HT1080NT lethal
Cc1n[nH]c(C)c1S(=O)(=O)N(CC(=O)NC(C)c1ccccc1)c1ccc(C(C)C)cc1 (stereo unspecified),/,/,?,-29%,?,/
CC1(CNCc2ccccc2)COc2ccc(C(=O)NCc3ccncc3)cc2N1 (stereo unspecified),/,/,/,60%[176 µM],/,/
CC(=O)C1C(=O)CC(C)(O)C(C(C)=O)C1c1ccc(Cl)cc1 (stereo unspecified),/,/,/,-26%,/,/
CC(=O)Nc1ccccc1OCC(=O)c1cc(C)n(Cc2cccs2)c1C,2.6µM*,-13,1.8µM*,-12%,1.5µM*,-13%
CCOC(=O)N1CCN(C(=O)CSc2nc3c(cnn3-c3ccc(Cl)cc3)c(=O)[nH]2)CC1,6%,17,21µM*,20%,26µM*,3%
O=C1c2cccc3c([N+](=O)[O-])ccc(c23)C(=O)N1c1nccs1,2.2µM*,-107*,3.3µM*,-19%,3.3µM*,8.9µM*
O=c1c2c([N+](=O)[O-])cc([N+](=O)[O-])cc2sn1Cc1ccccc1,?,-105*,5.2µM*,0.79µM*,5.2µM*,?
CN1CCN(C(=O)Cn2c(=O)c3c(ncn3Cc3ccccc3)n(Cc3ccccc3)c2=O)CC1,/,/,/,-14%,/,/
Cc1nc(C)c(C(=O)NNC(=O)c2ccc(Br)cc2)s1,7%,22,-7%,?,-29%,8%
Cc1ccc([N+](=O)[O-])cc1NC(=O)CN(C(=O)c1ccc(Cl)cc1)C1CCCCC1,?,-28,21µM*,0%,18µM*,-14%
NC(=O)c1ccccc1NC(=O)/C=C/c1cccc(Cl)c1,0%,?,-23%,-5%,-13%,-1%
Cc1cc(Cl)ccc1OCC(=O)NC1CCCC1,-10%,-85*,12µM*,2%[57.4 µM],13µM*,?
CC1(C2CC2)NC(=O)N(CC(=O)N2CCN(c3cccc(C(F)(F)F)c3)CC2)C1=O (stereo unspecified),1%,-3,15µM*,-8%,12µM*,-2%
COc1cc(-c2cc(C(=O)Nc3ccccc3N3CCOCC3)c3ccccc3n2)cc(OC)c1OC,9%,-67*,18µM*,-18%,21µM*,1%
CC/C(=N\NC(=O)c1ccc(-c2ccccc2)cc1)C12CC3CC(CC(C3)C1)C2,-10%,12,-14%,11%,13µM*,-11%
O=C(NC[C@H]1Cn2c(-c3ccc4c(c3)OCO4)cnc2CO1)Nc1ccc(F)cc1,/,/,/,3%[176 µM],/,/
Cc1cccc(NC(=O)N2CCN(C3=Nc4ccccc4Oc4ccccc43)CC2)c1C,/,/,/,-25%,/,/
COc1ccc(CCNC(=O)c2cnn(-c3ccc(F)cc3)c2C2CCN(C(=O)OC(C)(C)C)CC2)c(OC)c1,/,/,?,-28%,13µM*,/
COc1ccccc1CC(=O)N1CCN(c2cccc(C(F)(F)F)c2)CC1,-16%,-5,23µM*,?,13µM*,?
COc1ccc(S(=O)(=O)N2CCCCCC2)cc1C(=O)N(C)Cc1ccc(OC)c(OC)c1OC,9%,-15,?,2%,23µM*,-3%
COc1ccc(N2CCN(Cc3cc(=O)oc4ccc(Cl)cc34)CC2)cc1,-3%,0,?,-10%,-11%,-3%
